TPT1 inh – blocks Candida albicans tRNA 2'-phosphotransferase. recombinant caTPT1, FP RNA substrate dephosphorylation. inhibition, % at 5 µM. 0.81% of 300,000 active. AID 1962;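 active means inhibition above the mean of all tested compounds plus 3 SD, set per screening campaign, cut at about 24% in these data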
CTSL1 counter – cathepsin L1 inhibition, PFM18AAP counter-screen. recombinant F. hepatica cathepsin L1, Z-Leu-Arg-MCA fluorescence. inhibition, % at 5.96 µM. 0.49% of 300,000 active;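 active means inhibition above the mean of all tested compounds plus 3 SD, set per screening campaign, cut at about 17% in these data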
HNF4A DNA FP – change in binding of human HNF4 alpha to DNA. AID 1224865. P41235. activity change, % at 10 µM. HNF4a-FITC DNA binding, fluorescence polarization, 1 h. 0.3% of 360,000 active; in the data active means activity change above about 30%, passing the limit was not always enough
PHOSPHO1 block – inhibitors of human PHOSPHO1 phosphatase. Q8TCT1. recombinant PHOSPHO1, absorbance phosphatase assay. inhibition, % at 13.3 µM. 1.1% of 290,000 active. AID 1565; in the data active means inhibition above about 60%
CendR NRP1 mod – modulators of CendR peptide binding to human neuropilin-1; O14786; FAM-RPARPAR peptide binding to NRP-1, fluorescence polarization; inhibition, % at 25 µM; 0.85% of 360,000 active;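 active means inhibition or corrected inhibition above about 18%, plus a signal ratio from 0.5 to 1.5, limit read from the data, passing the limit was not always enough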
Target sequence (O14786 whole entry, looked up): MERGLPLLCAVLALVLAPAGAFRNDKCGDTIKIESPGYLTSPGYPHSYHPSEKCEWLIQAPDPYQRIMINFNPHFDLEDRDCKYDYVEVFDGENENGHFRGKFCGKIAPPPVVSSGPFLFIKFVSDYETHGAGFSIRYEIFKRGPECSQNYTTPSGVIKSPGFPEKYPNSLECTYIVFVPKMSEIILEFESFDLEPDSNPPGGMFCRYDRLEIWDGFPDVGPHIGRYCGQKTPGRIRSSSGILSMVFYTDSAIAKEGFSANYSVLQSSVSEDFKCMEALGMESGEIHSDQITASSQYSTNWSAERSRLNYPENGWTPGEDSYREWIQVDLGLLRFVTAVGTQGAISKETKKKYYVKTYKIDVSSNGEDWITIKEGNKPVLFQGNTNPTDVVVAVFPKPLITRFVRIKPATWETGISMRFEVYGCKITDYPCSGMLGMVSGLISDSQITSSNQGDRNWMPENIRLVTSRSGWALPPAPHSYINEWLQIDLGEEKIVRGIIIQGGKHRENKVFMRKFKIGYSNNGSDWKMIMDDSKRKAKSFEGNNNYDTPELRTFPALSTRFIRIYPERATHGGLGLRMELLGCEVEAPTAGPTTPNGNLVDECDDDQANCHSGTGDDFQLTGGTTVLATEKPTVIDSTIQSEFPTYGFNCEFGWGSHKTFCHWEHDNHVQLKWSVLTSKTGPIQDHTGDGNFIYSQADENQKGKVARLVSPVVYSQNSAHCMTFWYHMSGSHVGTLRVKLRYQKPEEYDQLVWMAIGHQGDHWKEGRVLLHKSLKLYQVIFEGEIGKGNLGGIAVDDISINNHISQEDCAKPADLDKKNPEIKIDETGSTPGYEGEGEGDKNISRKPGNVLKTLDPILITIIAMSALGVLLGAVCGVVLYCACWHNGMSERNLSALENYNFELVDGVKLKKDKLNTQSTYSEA
Rpn11 block – inhibitors of human proteasome Rpn11; O00487; human 26S proteasome, Ub4-pepOG fluorescence polarization; 20S core pre-blocked with epoxomicin; inhibition, % at 20 µM; 0.59% of 360,000 active; AID 588493;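 active means inhibition at 20 µM, scaled to each plate's controls, above about 33%, limit read from the data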
Rpn11 confirm – confirmation of human proteasome Rpn11 inhibitors | shares compounds with Rpn11 block | purified human 26S proteasome, Ub4-pepOG fluorescence polarization; proteasome pretreated with epoxomicin | inhibition, % at 20 µM | 29% of 1,900 active | AID 602318
MMP-2 counter – counter-screen for RPN11 inhibitors: inhibition of human MMP-2; shares compounds with Rpn11 block; inhibition, % at 20 µM; recombinant MMP-2, FRET peptide cleavage fluorescence; 4% of 1,900 active;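 further: human MMP-2 activated beforehand with APMA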
Thrombin inh – blocks bovine thrombin, flagging nonselective RPN11 hits; shares compounds with Rpn11 block; bovine thrombin cleavage of Ub4-pepOG, fluorescence polarization; inhibition, % at 20 µM; 13% of 1,900 active; AID 602333;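 active means mean inhibition at least 40% at 20 µM, or signal 3 deviations below plate average, so some actives read negative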
Each line names hits and unclear results; the compound was inactive in the other large screens (follow-up assays come after a bar, where shown). This is a sample that favours compounds with a hit; in the whole collection about 3.3% have one here. Unless noted, no stated cut-off is given here; in the data, active means inhibition above about 40%; inactive means the rest.

Cc1cc(-c2cc(C(=O)O)c3ccccc3n2)c(C)s1	Rpn11 block 36.0 | Rpn11 confirm inactive | MMP-2 counter inactive | Thrombin inh inactive
Cc1ccccc1Sc1ccc(N)cn1	HNF4A DNA FP 72, Rpn11 block 60 (no result: PHOSPHO1 block) | Rpn11 confirm inactive | MMP-2 counter inactive | Thrombin inh inactive
Cn1c2ccccc2c(=O)c2c(=O)n(C3CCCCCC3)c(C3CCCCC3)nc21	HNF4A DNA FP 67, Rpn11 block 146 (no result: TPT1 inh, CTSL1 counter) | Rpn11 confirm inactive | MMP-2 counter inactive | Thrombin inh inactive
COC(=O)C1=CC(C(=O)c2cccs2)=NN(c2ccc(OC)cc2)C1C(=O)OC (centres undefined)	Rpn11 block 44 | Rpn11 confirm inactive | MMP-2 counter inactive | Thrombin inh inactive
O=C(CSc1nn(-c2ccccc2)c(=S)s1)Nn1cnnc1	none
CCOc1ccc(C2C(C(=O)Nc3ccc(F)cc3)=C(C)Nc3nc(CCCO)nn32)cc1 (centres undefined)	none
CCC1CCCCN1CCCn1c(=S)[nH]c2ccccc2c1=O (centres undefined)	Rpn11 block 72 | Rpn11 confirm inactive | MMP-2 counter inactive | Thrombin inh inactive
COc1ccc(CN2C(=O)C(CC(=O)NCc3cccs3)CC(C(=O)N3CCOCC3)=C2C)cc1 (centres undefined)	none (no result: TPT1 inh, CTSL1 counter, PHOSPHO1 block)
COc1ccc(C(=O)COC(=O)CCn2nnc(-c3cccc(O)c3OC)n2)cc1	none
CSc1ccc(/C=C2\C(=N)N3N=C(CC(=O)N4CCCCC4)SC3=NC2=O)cc1	Rpn11 block 52 | Rpn11 confirm inactive | MMP-2 counter inactive | Thrombin inh inactive
S=C(c1cn(CCOc2ccccc2)c2ccccc12)N1CCCC1	none
CSc1nsc(SCC(=O)Nc2ccc(Cl)c(C(=O)O)c2)n1	none
COc1cc(/C=C2/CCCC(C(=O)C(F)(F)F)=C2O)ccc1O	none
COc1cccc(CN2c3ccc(Br)cc3C(=O)CS2(=O)=O)c1	Rpn11 block 94 (no result: TPT1 inh, CTSL1 counter, PHOSPHO1 block) | Rpn11 confirm inactive | MMP-2 counter inactive | Thrombin inh inactive
Cc1ccc(C(=O)Nc2ccc3c(c2)CCC3)cc1S(=O)(=O)N1CCOCC1	none
O=C(N/N=C/c1cn(CCOc2ccccc2)c2ccccc12)c1ccncc1	none
CCc1ccc(OCC(=O)NNC(=O)c2cc(S(=O)(=O)N(C)C)ccc2N2CCCC2)cc1	Rpn11 block 44.0 (no result: PHOSPHO1 block) | Rpn11 confirm 55.5 | MMP-2 counter inactive | Thrombin inh inactive
CC(C)c1ccc(NC(=O)COc2ccc(S(=O)(=O)N3CCOCC3)cc2)cc1	none
COC(=O)C1CCCN1S(=O)(=O)c1ccc2ccccc2c1 (centres undefined)	none
COc1cc(C(=O)N2CCCCC2c2cc(C(=O)N3CCOCC3)no2)cc(OC)c1C (centres undefined)	none (no result: TPT1 inh, CTSL1 counter, PHOSPHO1 block)
CNC(=O)/C(C#N)=C/c1c(N2CCN(c3ccc(OC)cc3)CC2)nc2c(C)cccn2c1=O	Rpn11 block 56 | Rpn11 confirm inactive | MMP-2 counter inactive | Thrombin inh inactive
CC(=O)c1cccc(NC(=O)c2cccc3c(-c4cccc(C(N)=O)c4)coc23)c1	Rpn11 block active (no result: TPT1 inh, CTSL1 counter, PHOSPHO1 block) | Rpn11 confirm inactive | MMP-2 counter inactive | Thrombin inh 57
COCCOC(=O)C1=C(C)NC(=O)NC1c1ccc(-c2cc(Cl)ccc2Cl)o1 (centres undefined)	Rpn11 block 46.1 | Rpn11 confirm inactive | MMP-2 counter inactive | Thrombin inh inactive
O=C(CN(C(=O)c1csnn1)c1cccc2ccccc12)NCc1ccccc1	none
CN(C)c1ccccc1-c1csc(N2CCC(C(N)=O)CC2)n1	none (no result: TPT1 inh, CTSL1 counter, PHOSPHO1 block)
COc1ccc(NC(=O)CN2C(=O)c3ccccc3S2(=O)=O)cc1S(=O)(=O)N1CCOCC1	none (no result: TPT1 inh, CTSL1 counter, PHOSPHO1 block)
Oc1c(CN2CCOCC2)cc(CN2CCOCC2)cc1CN1CCOCC1	CendR NRP1 mod 29.0, Rpn11 block 43.5 (no result: TPT1 inh, CTSL1 counter, PHOSPHO1 block) | Rpn11 confirm inactive | MMP-2 counter inactive | Thrombin inh inactive
COc1c(/C=C2\SC(=Nc3ccccc3Cl)NC2=O)cccc1[N+](=O)[O-]	none
O=C(Nc1ccc(C2=NCCN2)cc1)c1ccc(C(=O)Nc2ccc(C3=NCCN3)cc2)c([N+](=O)[O-])c1	Rpn11 block 73 | Rpn11 confirm inactive | MMP-2 counter 61 | Thrombin inh inactive
c1ccc2c(-c3nc4ccccc4[nH]3)cccc2c1	none (no result: TPT1 inh, CTSL1 counter, PHOSPHO1 block)
CNc1ccc2nnc(C(F)(F)C(F)(F)C(F)(F)F)n2n1	Rpn11 block 106 | Rpn11 confirm inactive | MMP-2 counter inactive | Thrombin inh inactive
COc1ccc(/C=N/NC(=O)CN(C2=NS(=O)(=O)c3ccccc32)c2ccccc2)cc1	none
CCOc1ccccc1C(=O)NCC(=O)N1CCC(C)CC1	none (no result: TPT1 inh, CTSL1 counter, PHOSPHO1 block)
COc1cc(/C=C2\SC(=S)N(N(C)c3ccccc3)C2=O)ccc1O	Rpn11 block 57.3 | Rpn11 confirm inactive | MMP-2 counter inactive | Thrombin inh inactive
CC(C)=CCC/C(C)=C/CNC(=O)C[C@H]1C[C@H](C(=O)N2CCOCC2)[C@@]2(CCC3CCCC3)c3[nH]c4cc(-c5ccco5)ccc4c3CCN2C1=O	Rpn11 block 45 (no result: TPT1 inh, CTSL1 counter, PHOSPHO1 block) | Rpn11 confirm inactive | MMP-2 counter inactive | Thrombin inh inactive
COc1cc(/C=C2\SC(=Nc3c(C)n(C)n(-c4ccccc4)c3=O)NC2=O)ccc1O	Rpn11 block 90 (no result: TPT1 inh, CTSL1 counter) | Rpn11 confirm inactive | MMP-2 counter inactive | Thrombin inh inactive
CC(NC(=O)/C(C#N)=C/c1ccc([N+](=O)[O-])o1)c1ccccc1 (centres undefined)	none
Cc1c(OCC(N)=O)ccc2c(-c3ccccc3)cc(=O)oc12	Rpn11 block 58 | Rpn11 confirm 47 | MMP-2 counter inactive | Thrombin inh inactive
FC(F)(F)c1nnc(-c2ccccc2)nc1N1CCOCC1	none
Oc1ccc(C=NN=C2c3ccccc3-c3ccccc32)c(O)c1	Rpn11 block 74 (no result: TPT1 inh, CTSL1 counter, PHOSPHO1 block) | Rpn11 confirm 58 | MMP-2 counter inactive | Thrombin inh 49
C=CCn1cnc2c(c1=O)c1nc3ccccc3nc1n2/N=C/c1cc(OC)c(OC)c(OC)c1	none
Cc1c(CC(=O)O)c(=O)oc2c(C)c(OCc3ccc(F)cc3F)ccc12	none
Cc1nnc(-n2ncc(C#N)c2N)c2nn(-c3cccc(Cl)c3)c(C)c12	none
NC(=O)c1oc2ccccc2c1NC(=O)c1ccc(F)cc1	none
COc1ccc(C(=O)N/N=C(\C)c2ccc3c(c2)C2C=CCC2C(c2ccccc2)N3)cc1 (centres undefined)	none
O=C(Nc1cccc2nsnc12)c1ccc(-c2ccc(Br)cc2)o1	Rpn11 block 53 | Rpn11 confirm inactive | MMP-2 counter inactive | Thrombin inh inactive
CC(C)COc1ccc(-c2nn(-c3ccccc3)cc2/C=C2/SC(=S)N(CC(=O)O)C2=O)cc1	Rpn11 block 49 | Rpn11 confirm 41 | MMP-2 counter inactive | Thrombin inh 49
CCN(C(=O)COc1ccccc1[N+](=O)[O-])C1CCS(=O)(=O)C1 (centres undefined)	none

Screening results from PubChem.
